Assay outcomes: PubChem, National Center for Advancing Translational Sciences (NCATS)
Most compounds without a hit are left out; they make up all but 10% or so of the library.
CtBP-E1A inh – qHTS Assay for Inhibitors of the CtBP/E1A Interaction; activity change, % (no concentration beside the values); actives 0.49% (n = 340,000); CtBP / adenovirus E1A interaction (AlphaScreen); AlphaScreen GST-E1A/His-CtBP binding, 1536-well; stronger effect = lower value; in the data active = activity change below about -65%; inconclusive = mostly about -30% to -63%
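In 5 uL wells, 23 nL compound meets equimolar GST-E1A and His-CtBP (5X stock 125 nM each) for 2 h, 37 °C. Beads (5X, 50 ug/mL) then 1 h, 37 °C, dark.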
HP1b binding inh – HTS for Inhibitors of HP1-beta Chromodomain Interactions with Methylated Histone Tails; AlphaScreen HP1-beta / biotin-H3K9me3 peptide binding; actives 0.56% (n = 390,000); Potency, µM (series often up to 114 µM), hits mostly inhibitors; Chromobox protein homolog 1 (Homo sapiens), P83916; note: nearly all actives have a fitted effect of over 70% in size
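Compound inhibition of the preformed complex between 50 nM HP1-beta and 50 nM biotinylated H3K9me3 peptide was read by AlphaScreen. Buffer was PBS pH 7.4 with 0.01% Tween-20. Incubations ran 30 min at room temperature, with 10 ug/mL donor/acceptor beads.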
Six1-Eya2 blk – qHTS Assay for Inhibitors of the Six1/Eya2 Interaction; activity change, % (test concentration not listed); Homeobox protein SIX1 (Homo sapiens) + Protein phosphatase EYA2 (Homo sapiens), …; AlphaScreen GST-Six1/His-Eya2 binding, biochemical; stronger effect = lower value; actives 0.56% (n = 360,000); AID 651725, 2012; in the data active = activity change below about -65%; inconclusive = mostly about -30% to -63%
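AlphaScreen luminescence read after one hour at 37 °C in darkness. Pin-transferred compounds met GST-Six1 and His-Eya2 protein (5X stock 250 nM/500 nM) plus glutathione donor and Ni-chelate acceptor beads (5X, 50 ug/mL).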
JMJD2A Tudor inh – qHTS Assay for Inhibitors of JMJD2A-Tudor Domain. actives 4.4% (n = 390,000). Potency, µM (top dose mostly 114 µM), most hits filed as inhibitors. AlphaScreen JMJD2A-Tudor / H3K4me3 peptide binding. AID 504339, 2011; note: nearly all actives have a fitted effect of over 50% in size
Target sequence (O75164 whole entry, looked up, the tested form may be a part): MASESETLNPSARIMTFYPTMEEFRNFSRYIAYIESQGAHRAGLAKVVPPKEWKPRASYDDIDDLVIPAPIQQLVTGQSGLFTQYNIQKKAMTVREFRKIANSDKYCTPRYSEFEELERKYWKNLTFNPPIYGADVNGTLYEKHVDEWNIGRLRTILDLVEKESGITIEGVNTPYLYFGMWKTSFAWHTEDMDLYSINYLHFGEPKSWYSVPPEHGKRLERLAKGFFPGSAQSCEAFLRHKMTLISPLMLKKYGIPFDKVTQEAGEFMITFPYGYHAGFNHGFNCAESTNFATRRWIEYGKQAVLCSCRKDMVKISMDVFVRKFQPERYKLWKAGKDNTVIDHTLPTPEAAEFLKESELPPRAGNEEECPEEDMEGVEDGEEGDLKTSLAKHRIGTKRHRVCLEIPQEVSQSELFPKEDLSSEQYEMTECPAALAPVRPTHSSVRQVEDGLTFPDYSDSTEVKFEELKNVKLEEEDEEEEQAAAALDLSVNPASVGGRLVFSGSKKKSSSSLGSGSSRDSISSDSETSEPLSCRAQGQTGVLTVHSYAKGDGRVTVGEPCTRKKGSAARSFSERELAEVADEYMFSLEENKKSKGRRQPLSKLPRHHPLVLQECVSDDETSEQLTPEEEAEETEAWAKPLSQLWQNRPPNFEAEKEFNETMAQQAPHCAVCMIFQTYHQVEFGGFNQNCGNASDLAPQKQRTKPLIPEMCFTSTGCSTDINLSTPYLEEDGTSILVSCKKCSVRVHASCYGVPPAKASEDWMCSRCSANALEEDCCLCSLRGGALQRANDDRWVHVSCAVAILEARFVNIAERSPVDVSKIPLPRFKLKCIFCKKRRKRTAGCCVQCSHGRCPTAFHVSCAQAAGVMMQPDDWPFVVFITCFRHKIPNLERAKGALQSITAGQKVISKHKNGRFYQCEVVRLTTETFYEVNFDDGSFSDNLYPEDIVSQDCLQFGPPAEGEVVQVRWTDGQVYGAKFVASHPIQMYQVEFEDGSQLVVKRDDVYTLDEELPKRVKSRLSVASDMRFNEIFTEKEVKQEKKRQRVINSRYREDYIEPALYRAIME
BAZ2B block – qHTS Assay for Inhibitors of BAZ2B | Bromodomain adjacent to zinc finger domain protein 2B (Homo sapiens), Q9UIF8 | AlphaScreen BAZ2B-H3K14Ac peptide displacement | Potency, µM (series often up to 114 µM), most hits filed as inhibitors | actives 4.4% (n = 360,000) | AID 504333, 2011; note: nearly all actives have a fitted effect of over 60% in size
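Inhibition is scored as reduced AlphaScreen emission. The BAZ2B/b-H3(5-23)K14Ac complex (50 nM each) in PBS pH 7.4, 0.01% Tween-20 meets compound (up to 110 uM) for 30 min at RT before bead addition.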
G9a block – qHTS Assay for Inhibitors of Histone Lysine Methyltransferase G9a | G9a H3K9 monomethylation, AlphaScreen, 2 h | Potency, µM (top dose mostly 102 µM), actives largely listed as inhibitors | actives 8.8% (n = 350,000) | AID 504332, 2011; note: nearly all actives have a fitted effect of over 75% in size
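Using a bead-based AlphaScreen, monomethylated H3K9 product from 2 h room-temperature reactions (G9a 20 nM, peptide 500 nM, SAM 20 uM) was detected with 0.5 ug/mL rabbit anti-H3K9me1 antibody.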
Of the large screens only hits and unclear results are named; the others gave an inactive call. Unless noted, calls come from the whole dose curve; as a rule, active = well fitted inhibition curve with a large enough effect; inconclusive = small, poorly fitted or top-dose-only effect; inactive = no such curve, though single readings can be large or run the other way.

O=C(NC1CC(=O)N(c2ccc3c(c2)OCCO3)C1)N1CCC(O)CC1 (stereo not given)	none
C/C=C/c1ccc(OCCCNC2CCCC2)c(OC)c1	HP1b binding inh inconclusive, JMJD2A Tudor inh 7.94µM, BAZ2B block inconclusive, G9a block inconclusive
Cn1nc(C(=O)N2CCN(c3ccccc3F)CC2)c2c1-c1ccccc1SC2	JMJD2A Tudor inh 20µM, BAZ2B block 13µM, G9a block 14µM (no result: CtBP-E1A inh, Six1-Eya2 blk)
CC1(C)NC(C(=O)O)Cc2c1[nH]c1ccccc21 (stereo not given)	G9a block 25.1µM (no result: CtBP-E1A inh)
S=c1[nH]nc(Cc2ccccc2)n1Cc1ccco1	JMJD2A Tudor inh 3.98µM, G9a block inconclusive
O=c1cc(-c2ccc(F)cc2)nc(SCc2nc(-c3ccc(Cl)cc3)no2)[nH]1	none (no result: CtBP-E1A inh, Six1-Eya2 blk)
CC(C)(C)NC(=S)NCc1ccco1	G9a block 79µM
Cc1ccc2c(C)ccc(O)c2n1	BAZ2B block inconclusive, G9a block 3.5µM
COc1ccc(S(=O)(=O)N(C(=O)C(C)C)c2ccc3oc(=O)sc3c2)cc1	BAZ2B block inconclusive, G9a block 7.9µM
COC(=O)CSc1nc2ccc(C)cc2[nH]1	G9a block 28µM
Cc1ccc(NC(=O)Cn2c(=O)n(Cc3ccccc3)c(=O)c3sc4ccccc4c32)cc1	none (no result: CtBP-E1A inh, Six1-Eya2 blk)
Cc1ccc(CSC2=Nc3ccccc3C3=NC(CCC(=O)N4CCN(c5ccccc5)CC4)C(=O)N23)cc1 (stereo not given)	G9a block 17.8µM (no result: CtBP-E1A inh, Six1-Eya2 blk)
O=C(NCCCn1ccnc1)/C(=C/c1ccc(Cl)cc1)NC(=O)c1ccccc1	BAZ2B block 50.1µM
COC(=O)c1[nH]c2ccc(C)cc2c1NC(=O)C1=COCCO1	G9a block inconclusive
CC(=O)N1CCC2(CC1)CN(c1cccc(-c3ccccc3)c1)C2	none (no result: CtBP-E1A inh, HP1b binding inh, Six1-Eya2 blk, JMJD2A Tudor inh, BAZ2B block)
CC(/C=C/c1ccc(Cl)o1)=C\C(=O)O	BAZ2B block inconclusive, G9a block 50µM
O=C(NNS(=O)(=O)c1ccccc1)c1cccc([N+](=O)[O-])c1	JMJD2A Tudor inh 12.6µM, G9a block inconclusive
COc1ccc(C)cc1NC(=O)CSc1nnc2ccc(-c3ccncc3)nn12	none
CC(=NNC(=S)N1CC2CCC(CC2)C1)c1cccc(C)n1	HP1b binding inh inconclusive, Six1-Eya2 blk -88, JMJD2A Tudor inh 22µM (no result: BAZ2B block, G9a block)
CSc1ccccc1NC(=O)C1CCCO1 (stereo not given)	G9a block 16µM
CCN(C(=O)COC(=O)c1cc(-c2cccs2)nc2ccccc12)C1CCS(=O)(=O)C1 (stereo not given)	none
Cc1cc(=O)[nH]c(N/N=C/c2ccc(O)c(O)c2)n1	CtBP-E1A inh inconclusive, Six1-Eya2 blk inconclusive, JMJD2A Tudor inh 2.8µM
Nc1[nH]n2c(=O)cc(-c3ccccc3)nc2c1N=Nc1ccccc1	G9a block inconclusive
Cc1nc2c3ccccc3nc(NNC(=O)CCC(=O)N3CCN(c4ccccc4)CC3)n2n1	none (no result: CtBP-E1A inh)
CCN(C(=O)c1sc2nc3n(c(=O)c2c1C)CCCCC3)c1ccc(OC)cc1	JMJD2A Tudor inh 79µM, BAZ2B block 35µM, G9a block 5.6µM (no result: CtBP-E1A inh, Six1-Eya2 blk)
Cc1cccc(C(=O)NNC(=O)/C=C/C(=O)O)c1	G9a block 35.5µM (no result: CtBP-E1A inh)
COc1ccc(CC(=O)Nc2ccc(-c3nc4ccccc4s3)cc2Cl)cc1OC	none (no result: CtBP-E1A inh, Six1-Eya2 blk)
COc1ccc(OCCNC2CCCC2)cc1	JMJD2A Tudor inh 79.4µM, BAZ2B block inconclusive, G9a block 10µM (no result: CtBP-E1A inh)
COc1ccccc1-n1c(=O)c2c3c(sc2n2c(=S)[nH]nc12)CCC3	JMJD2A Tudor inh 14µM, G9a block 3.2µM
CCN(CC)CCCNC(=S)N(Cc1cccnc1)Cc1cc2cccc(C)c2[nH]c1=O	none
COC(=O)c1sc(NC(=S)NNC(=O)c2c(Br)c(C)nn2C)c(C(=O)OC)c1C	JMJD2A Tudor inh 50µM, BAZ2B block 25µM (no result: G9a block)
COc1ccc(OC)c(S(=O)(=O)Oc2ccc(N)c3ccccc23)c1	HP1b binding inh inconclusive, JMJD2A Tudor inh inconclusive (no result: BAZ2B block, G9a block)
CC(C)OC(=O)c1cn(-c2ccccc2)nc1-c1ccco1	G9a block 7.9µM
CCOC(=O)CSc1nc2ccccc2c(=O)n1Cc1ccco1	none
Cc1ccc2[nH]c3c(NCc4ccco4)ncnc3c2c1	BAZ2B block inconclusive, G9a block 50µM
Cc1cccc(NC(=S)NCc2ccco2)n1	G9a block 2µM
CC(=O)C1=C(O)C(=O)N(Cc2ccccc2)C1c1cccs1 (stereo not given)	BAZ2B block inconclusive, G9a block 45µM
CS(=O)(=O)c1ccc(Cl)c(NC(=O)C2CC(=O)N(Cc3ccco3)C2)c1 (stereo not given)	G9a block inconclusive
c1ccc(OCc2nnc3sc(C4COc5ccccc5O4)nn23)cc1 (stereo not given)	HP1b binding inh 16µM, JMJD2A Tudor inh 50µM, BAZ2B block 50µM, G9a block 7.9µM
COc1ccc(C(=O)/C=C/c2ccccc2)c(OC)c1	none
O=C(NNS(=O)(=O)c1ccc([N+](=O)[O-])cc1)c1ccccc1	JMJD2A Tudor inh inconclusive (no result: BAZ2B block, G9a block)
O=[N+]([O-])c1nn(-c2cccc(Cl)c2)n(O)c1=NCc1cccnc1	JMJD2A Tudor inh inconclusive, BAZ2B block inconclusive, G9a block 7.9µM
COc1ccccc1NC(NC(=O)c1cccnc1)C(Cl)(Cl)Cl (stereo not given)	G9a block inconclusive
O=C(CCn1c(=O)sc2ccccc21)Nc1cccnc1	none
CC(=O)NCc1cn2c(C)csc2n1	none
CC1OC2(C)OC(=N)C1(C#N)C(C#N)(C#N)C2c1ccccc1 (stereo not given)	none
CC1(C)CC(=O)C(C(C2=C(O)CC(C)(C)CC2=O)c2cccc(O)c2)C(=O)C1 (stereo not given)	G9a block inconclusive
COCCCNC(=O)Cn1cnc2sc(C)c(S(=O)(=O)N3CCC(C)CC3)c2c1=O	none (no result: CtBP-E1A inh, Six1-Eya2 blk)
COc1ccc(-n2c(=O)c3c4c(sc3n(CC(=O)Nc3cc(C)[nH]n3)c2=O)CCC4)c(OC)c1	JMJD2A Tudor inh 89µM, G9a block inconclusive (no result: CtBP-E1A inh, BAZ2B block)
S=C(NCc1ccccc1)NCc1ccco1	G9a block inconclusive
CC1(C)CN=c2s/c(=C\c3ccc(Cl)cc3)c(=O)n2C1	BAZ2B block inconclusive, G9a block 71µM
